# Screening data as filed in PubChem.
# FBW7 act: FBW7 E3 ligase activators, primary screen, biochemical, AlphaScreen, human | AlphaScreen FBW7–phospho-cyclin E peptide binding, activator screen | normalized activity (activation), % at 26.1 µM | 650,000 tested, 0.13% active | AID 1259310, 2017; in the data active = normalized activity above about 1.9%;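 note: purified mutant Fbw7 with reduced substrate affinity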
# Target sequence (Q969H0 whole entry, looked up): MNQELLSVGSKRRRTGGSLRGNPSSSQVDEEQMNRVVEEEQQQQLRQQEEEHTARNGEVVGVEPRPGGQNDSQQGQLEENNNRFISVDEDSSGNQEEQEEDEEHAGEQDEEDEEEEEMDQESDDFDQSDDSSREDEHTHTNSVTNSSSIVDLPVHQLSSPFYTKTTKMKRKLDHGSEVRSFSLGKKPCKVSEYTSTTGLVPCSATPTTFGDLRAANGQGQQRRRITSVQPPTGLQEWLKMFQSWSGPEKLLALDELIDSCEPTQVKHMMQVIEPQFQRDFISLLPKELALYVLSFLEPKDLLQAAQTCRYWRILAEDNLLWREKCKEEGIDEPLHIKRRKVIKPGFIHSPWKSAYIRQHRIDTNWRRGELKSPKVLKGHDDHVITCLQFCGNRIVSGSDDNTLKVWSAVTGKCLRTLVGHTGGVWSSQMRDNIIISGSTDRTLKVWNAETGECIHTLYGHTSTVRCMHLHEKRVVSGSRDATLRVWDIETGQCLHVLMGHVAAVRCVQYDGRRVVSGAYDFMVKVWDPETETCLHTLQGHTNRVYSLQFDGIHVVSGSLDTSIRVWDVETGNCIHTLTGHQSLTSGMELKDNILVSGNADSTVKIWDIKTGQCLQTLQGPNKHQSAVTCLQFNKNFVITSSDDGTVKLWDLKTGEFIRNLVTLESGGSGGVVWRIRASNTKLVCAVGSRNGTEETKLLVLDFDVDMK
# MITF primary: MITF inhibitors, primary screen, biochemical, AlphaScreen, human; AID 1259374, 2018; 650,000 tested, 0.91% active; Microphthalmia-associated transcription factor (Homo sapiens), O75030; inhibition, % at 2.6 µM; AlphaScreen MITF homodimerization, bead proximity signal; in the data active = inhibition above about 50%;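 note: 0% = vehicle wells with protein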
# GPR151 activ: activators of human GPR151, primary screen, cell-based, PathHunter beta-arrestin, luminescence; G-protein coupled receptor 151 (Homo sapiens), Q8TDV0; PathHunter beta-arrestin GPR151 cells; activation, % at 11.2 µM; 650,000 tested, 1% active; AID 1508602, 2020; in the data active = activation above about 4.9%;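 note: 0% = median of compound wells and 100% = cells with positive control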
# TEAD-YAP block: TEAD-YAP interaction inhibition, primary screen, TEAD-YAP interaction inhibitor project, luminescence, HEK-TIYL cells | inhibition, % at 9.12 µM | 640,000 tested, 1.4% active | AID 1259422, 2018 | TEAD-Gal4/YAP UAS-luciferase luminescence; in the data active = inhibition above about 32%;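 note: 0% = median of test compound wells and 100% = reference inhibitor wells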
# Numbers without * were called inactive. Rows were chosen to be rich in hits. Some 3.4% of all compounds tested hit in one or more screens of this group.
SMILES,FBW7 act,MITF primary,GPR151 activ,TEAD-YAP block
COc1ccc(Nc2nccc(NCc3cccc(C(F)(F)F)c3)n2)cn1,0.0,-13.4,0.5,9.4
CCN(CC)c1ccc(NC(=O)c2ccc3c4c(cccc24)CC3)cc1,-0.3,10.1,0.5,50.8*
COc1ccccc1N1CCN(CC(=O)NC2(C#N)CCCC2)CC1,0.0,6.1,-0.9,5.4
Cc1ccc2oc(=O)cc(CSc3nc(C)cc(C)c3C#N)c2c1,0.1,-7.5,-2.2,50.9*
COc1ccc(N2C(N)=C(C#N)C(c3ccccc3)C3=C2CCCC3=O)cc1 (centres undefined),0.1,3.9,0.2,44.1*
Cc1nc2sc3c(c2c2nn(CC(=O)N4CCCCC4)c(=O)n12)CCC(C)C3 (centres undefined),0.0,4.2,0.2,5.8
CCCN(CCC)C(=O)Cn1c2cc(OC)c(OC)cc2c2nc(=O)cc(C)n21,0.1,0.3,-0.4,4.6
COc1ccc(-n2c(SCCc3ccccc3)nc3sc4c(c3c2=O)CCc2ccccc2-4)cc1,0.4,19.1,0.3,-5.3
COc1ccc(CCNc2nc(SCC(=O)N3CCN(c4ccccc4)CC3)nc3ccccc23)cc1OC,0.6,9.7,0.6,35.5*
O=C(NCCc1ccco1)c1cc(Cc2ccccc2)no1,-0.4,-24.1,-0.3,-22.9
CCCN(CCC)CCCn1cnc2c([nH]c3ccc(F)cc32)c1=O,0.4,8.9,4.9,5.8
COCC(=O)NCC1CCC2(CCN(Cc3ccc(N(C)c4ccccc4)cc3)CC2)O1 (centres undefined),-0.2,4.3,1.0,3.5
Cc1cc(=O)[nH]c(N/N=C/c2cc(C)c(/C=N/Nc3nc(C)cc(=O)[nH]3)cc2C)n1,-0.2,1.6,-0.1,-2.2
FC(F)(F)c1cnc(Nc2ccccn2)cc1Nc1ccccn1,-0.2,4.2,-0.6,54.2*
N#Cc1cc2c(nc1SCC(=O)N1CCOCC1)CCCCC2,0.0,-5.4,-0.5,83.0*
c1ccc(COC2CCCN(Cc3nc(-c4cccs4)no3)C2)nc1 (centres undefined),-0.1,-8.6,0.3,5.4
COc1ccc(N2C(C(C)=O)=NN(c3ccccc3)C2c2ccccc2OCc2c(Cl)cccc2Cl)cc1 (centres undefined),0.5,2.7,0.5,44.5*
Oc1cccc(/C=C/c2ccc3cccc(O)c3n2)c1,0.1,6.2,-4.3,47.4*
COCCN(Cc1cccc(OC)c1)C(=O)c1nc2ccc(-c3cn[nH]c3)cc2s1,0.2,3.8,0.9,-8.8
COc1cc2cc(C#N)c(SCC(=O)N3CCOCC3)nc2cc1OC,-0.2,-7.2,1.6,-3.0
COc1cc(C(=O)N2N=C(C)CC2(O)C(F)(F)F)ccc1O (centres undefined),0.1,0.5,-0.1,-15.2
COc1cc(/C=N/N=C2/C(=O)Nc3ccccc32)cc(OC)c1O,-0.1,-8.1,3.4,2.5
CCOC(=O)C(CC)/C(C)=N\NC(=O)c1ccccc1[N+](=O)[O-] (centres undefined),0.8,8.7,0.4,1.7
O=C(Nc1ccc(Cl)c(Cl)c1)O/N=C\c1ccncc1,0.6,19.5,0.0,0.7
CCOC(=O)C1CCCN(S(=O)(=O)c2cc(C(=O)Nc3ccc(CC)cc3)ccc2F)C1 (centres undefined),0.8,10.1,-0.1,1.4
SMILES,FBW7 act,MITF primary,GPR151 activ,TEAD-YAP block
COC(=O)Nc1ccc(S(=O)(=O)N2CCCc3ccccc32)cc1,0.1,6.6,2.4,55.7*
CNCc1ccc(-c2ccc(Br)cc2)o1,0.0,11.1,-0.2,-3.1
CS/C(=C\[N+](=O)[O-])Nc1ccc(C(C)(C)C)cc1,-0.1,-13.7,-0.8,54.6*
CN1C(=O)S/C(=C/c2ccc(OCc3cccc(C(=O)O)c3)cc2)C1=O,0.6,11.3,1.6,-29.7
CCOc1ccc(-n2cc(C(=O)NCC3CCCO3)c3cc(OC)c(OC)cc3c2=O)cc1 (centres undefined),0.0,1.1,0.1,3.6
COc1cccc(COC(=O)Nc2ccc(-c3cn[nH]c3)cc2OCCN(C)C)c1,0.6,14.5,0.4,-11.2
Cc1ccc(CNc2nc3ccccc3s2)s1,0.1,-0.2,1.4,65.9*
COc1cccc(-c2nc(-c3ccccn3)no2)c1,0.7,-7.1,-11.7,86.3*
COc1ccc(-c2cc(C(=O)NCCc3ccc(C)cc3)c3ccccc3n2)cc1,0.0,4.2,0.6,10.6
NC(=S)N/N=C/c1cccc(O)c1O,-1.4,106.1*,1.4,-9.1
Cc1nc(-c2ccc(N3CCN(C(=O)c4ccccc4)CC3)nc2)no1,-0.2,5.9,-1.3,5.1
CCCCCOc1ccc(Br)cc1/C(C)=N/NC1=NCCN1,-0.1,-0.7,0.3,61.8*
O=C(N/N=C/c1cc2c3c(c1O)CCCN3CCC2)c1ccncc1,-1.0,65.6*,0.3,75.4*
COc1cc([N+](=O)[O-])ccc1N/C=C/C(=O)c1ccco1,-0.1,15.0,0.1,71.1*
Cn1nccc1Nc1nc(NCCN2CCOCC2)c2ncn(-c3ccsc3)c2n1,0.0,-0.4,-1.6,49.6*
FC(F)(F)c1ccc(NC2CCCCC2)nc1,0.8,7.4,-0.4,11.7
COc1ccc(C(=O)/C=C/Nc2cccc(O)c2)cc1,-0.2,-2.4,-5.6,87.0*
O=C1CCCN1CCCNc1nc(Nc2ccncn2)nc2c1ncn2-c1ccccc1,-0.2,5.0,-2.2,38.1*
Cc1ccc(C(C)C)c(OCCOCCN2CCNCC2)c1,-0.2,-3.9,1.4,2.6
Cc1c(C(=O)O)ccc2c1N[C@@H](c1cccc(Cl)c1)[C@H]1CC=C[C@@H]21,-0.6,76.5*,-0.2,-0.5
OCCCNc1cc(-c2ccccn2)nc(-c2ccccc2)n1,0.0,17.4,2.6,22.0
CCOc1cc(/C=C2\SC(=Nc3ccc(C(=O)O)cc3)N(C)C2=O)ccc1O,-0.1,3.5,1.5,46.3*
OC1(c2ccccc2)CSC(=Nc2cccnc2)N1CCCn1ccnc1 (centres undefined),0.4,18.0,0.7,43.4*
